Bioassay records (PubChem)
GLP1R ag: qHTS of GLP-1 Receptor Agonists; Glucagon-like peptide 1 receptor (Homo sapiens), P43220; HEK293 GLP-1R CRE-luciferase, luminescence, 4-6 h; cells express a hypersensitive GLP-1R form; Potency, µM (top dose mostly 45.6 µM), for inactives: top-dose activation, most hits filed as activators; hit rate 0.007% among 380,000; AID 624172, 2012; further: potency means the concentration at half of the fitted maximal effect; % of control where 0% means no effect
Target sequence (P43220 whole entry, looked up): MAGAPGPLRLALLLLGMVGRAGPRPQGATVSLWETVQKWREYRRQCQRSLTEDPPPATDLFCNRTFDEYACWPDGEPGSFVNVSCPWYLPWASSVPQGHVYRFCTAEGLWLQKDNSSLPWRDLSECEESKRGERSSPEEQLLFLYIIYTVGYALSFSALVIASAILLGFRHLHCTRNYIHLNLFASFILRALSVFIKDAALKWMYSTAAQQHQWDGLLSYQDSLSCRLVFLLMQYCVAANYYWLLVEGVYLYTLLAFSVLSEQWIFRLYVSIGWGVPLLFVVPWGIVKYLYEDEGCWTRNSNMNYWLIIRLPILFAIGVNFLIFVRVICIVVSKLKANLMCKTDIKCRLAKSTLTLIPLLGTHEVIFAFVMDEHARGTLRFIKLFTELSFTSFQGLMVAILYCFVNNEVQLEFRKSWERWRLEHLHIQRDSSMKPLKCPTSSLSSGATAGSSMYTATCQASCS
HEK293 tox: qHTS of GLP-1 Receptor Inverse Agonists: Cytotox Screen. AID 624418, 2012. HEK293 cAMP-luciferase reporter cells, luminescence, 24 h. Potency, µM (top dose mostly 38.3 µM), for inactives: at the top dose activity change, negative = inhibition, usual class: inhibitors. hit rate 0.13% among 410,000;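 further: loss of luciferase light is scored as toxicity; potency means the concentration at half of the fitted maximal effect; on the % scale 0 is the no-effect control and ±100 the full control effect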
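Seeding density was 200 cells/uL; after overnight-length (12 h) culture, 23 nL compounds went on for 24 h at 37 °C. Readout used a luciferase detection reagent, luminescence taken after 12 min at room temperature.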
TRHR ag: qHTS for Small Molecule Agonists and Allosteric Enhancers of Human TRH Receptor: Primary Screen for Agonists; TRHR cells, calcium flux fluo-8, FDSS agonist mode; activation, % at 2 µM; hit rate 0.18% among 360,000; in the data active means activation above about 30%; further: 0% is about no effect
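In this calcium-flux screen, cells bearing human TRHR are dye-loaded with fluo-8, baselined for 10 cycles, then exposed to library compounds; positive kinetic calcium responses during the agonist phase mark hits, with TRH as control.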
GLP1R inv ag: qHTS of GLP-1 Receptor Inverse Agonists (Inhibition Mode); Glucagon-like peptide 1 receptor (Homo sapiens), P43220; HEK293 GLP-1R CRE-luciferase, luminescence, 24 h; GLP-1R form is constitutively active; Potency, µM (series often up to 38.3 µM), for inactives: at the top dose activity change, negative = inhibition, most hits filed as inhibitors; hit rate 1.6% among 410,000; AID 624417, 2012; further: potency means the concentration at half of the fitted maximal effect; on the % scale 0 is the no-effect control and ±100 the full control effect; nearly all actives have a fitted effect of over 55% in size
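Seeding at 200 cells/uL, 12 h culture, 24 hr compound treatment, then luciferase reagent and a luminescence read; cells are HEK293 stably expressing a constitutively active GLP-1R plus cAMP-responsive luciferase.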
PTHR1 agonist: qHTS for PTHR1 Agonists: Primary Screen; hit rate 0.075% among 410,000; HEK293 GP2 PTHR1 cells, GloSensor cAMP luminescence, 1 h; Parathyroid hormone/parathyroid hormone-related peptide receptor (Homo sapiens), Q03431; Potency, µM (doses to about 115 µM), inactives show at the highest dose activation, most hits filed as activators; further: potency means the concentration at half of the fitted maximal effect; nearly all actives have a fitted effect of over 55% in size
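HEK-293-derived GP2 cells expressing PTHR1 and a GloSensor cAMP reporter, 3,000/well, plated overnight, given luciferin plus IBMX (each 0.5 mM as added) for 1 h at 37 °C, then compound for 1 h at 37 °C. Luminescence was read after 15 min at room temperature.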
TRHR PAM: qHTS for Small Molecule Agonists and Allosteric Enhancers of Human TRH Receptor: Primary Screen for Enhancers | enhancement, % at 2 µM | TRHR cells, fluo-8 calcium fluorescence, EC20 TRH enhancement | hit rate 0.66% among 360,000 | Thyrotropin-releasing hormone receptor (Homo sapiens), P34981 | AID 493056, 2011; in the data active means enhancement above about 30%; further: 0% is about no effect
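TRHR-expressing cells loaded with fluo-8 calcium dye were read kinetically (ex 480/em 530) during compound addition, then stimulated with an EC20 of TRH (10 nM final). Enhancement of the Gq-mediated intracellular calcium response was scored.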
* hit, by the source's call; [ ] = remark or other dose. A selection: hits, their analogues and other compounds. The true share with any hit is near 2.4%. Unless noted, the call rests on the fitted dose curve; in most records, active means well fitted curve in the direction sought with a large enough effect; inconclusive means small, poorly fitted or top-dose-only effect, or another doubt; inactive means no such curve, though single readings can be large; an effect the other way counts as inactive or inconclusive.

For CCOc1ccc(N2C(=O)C(CC(=O)Nc3ccc(F)cc3)N(Cc3ccccn3)C2=S)cc1 (configuration not stated) the results were GLP1R ag 12.9%, HEK293 tox -5.3%, TRHR ag 0.7, GLP1R inv ag 10µM*, PTHR1 agonist inactive and TRHR PAM 1.9.
For Cc1ccc2c(c1)C(=O)C(=O)N2Cc1ccc(OC(C)C)cc1 the results were HEK293 tox inconclusive, TRHR ag -2.0, GLP1R inv ag 1.12µM*, PTHR1 agonist -0.2% and TRHR PAM -0.7.
Screening CCCCCNC(=O)C(c1ccccc1)n1c(=O)c(-c2cc3ccccc3[nH]2)nc2ccccc21 (configuration not stated) returned HEK293 tox inactive, GLP1R inv ag inconclusive and PTHR1 agonist -13.5%.
For COC(=O)Cc1c(C)c2ccc3c(c2oc1=O)CN(Cc1ccc(C)cc1)CO3 the results were HEK293 tox 268.3%, TRHR ag -0.9, GLP1R inv ag 1.1%, PTHR1 agonist 22.3% and TRHR PAM 4.1.
Screening CCO/C=C1\SC(=S)N(c2ccc(Cl)cc2)C1=O returned GLP1R ag -1.8%, HEK293 tox -5.2%, TRHR ag -0.4, GLP1R inv ag -3.5%, PTHR1 agonist -11.4% and TRHR PAM 8.1.
CCOC(=O)c1cc(-c2ccccc2)n(-c2cccc(C(=O)Nc3cccc(C(C)=O)c3)c2)c1C was read as HEK293 tox -25.7%, TRHR ag 0.7, GLP1R inv ag 5.62µM*, PTHR1 agonist -40.4% and TRHR PAM -10.5.
Screening CC(C)[C@H]1C=C(C(=O)O)O[C@@H](OCc2ccc(CO)cc2)C1 returned GLP1R ag -1.8%, HEK293 tox -20.5%, TRHR ag 0.1, GLP1R inv ag -2.0%, PTHR1 agonist inconclusive and TRHR PAM -3.5.
Cc1ccc(-c2cc(C#N)c(=O)n(Cc3c(Cl)cccc3Cl)c2)cc1 was read as GLP1R ag -1.5%, HEK293 tox 6.1%, TRHR ag 0.3, GLP1R inv ag 0.0%, PTHR1 agonist inactive and TRHR PAM 12.1.
`COc1cccc(CNn2c(-c3cccc(C)c3)nc3ccccc3c2=O)c1` gave GLP1R ag 3.7%, HEK293 tox -18.6%, TRHR ag 0.7, GLP1R inv ag inconclusive, PTHR1 agonist inactive and TRHR PAM 37.5*.
Screening CN1CCN(c2oc(Cc3cccc4ccccc34)nc2C#N)CC1 returned GLP1R ag 18.0%, HEK293 tox -0.1%, TRHR ag -0.3, GLP1R inv ag inconclusive, PTHR1 agonist inactive and TRHR PAM 1.1.
CCc1ccc(-c2cc(C)no2)cc1S(=O)(=O)NC(C)Cc1ccco1 (configuration not stated) was read as GLP1R ag 27.6%, HEK293 tox -9.3%, TRHR ag 0.1, GLP1R inv ag 3.55µM*, PTHR1 agonist -9.0% and TRHR PAM -6.7.
`Brc1ccc(C2=CC(c3cccs3)n3ncnc3N2)cc1` (configuration not stated) gave GLP1R ag -9.9%, HEK293 tox 444.2%, TRHR ag 66.3*, GLP1R inv ag inconclusive, PTHR1 agonist -35.7% and TRHR PAM 3.4.
For CCNc1nc2cccnc2s1 the results were GLP1R ag -0.6%, HEK293 tox -24.3%, TRHR ag -0.3, GLP1R inv ag 5.7%, PTHR1 agonist inactive and TRHR PAM -2.7.
FC(F)(F)c1nc(-c2cccs2)ncc1-c1nnnn1-c1ccc(Cl)cc1 was read as GLP1R ag -14.6%, HEK293 tox -29.2%, TRHR ag 1.7, GLP1R inv ag 7.08µM*, PTHR1 agonist inactive and TRHR PAM -1.3.
CCOc1ccc(NC(=O)c2sc3nc(N4CCOCC4)c4c(c3c2N)CCCC4)cc1 was read as GLP1R ag -5.3%, HEK293 tox 0.5%, TRHR ag -0.1, GLP1R inv ag 1.6%, PTHR1 agonist -24.2% and TRHR PAM 2.4.
COc1cc(OC)c2c(C)c(CC(=O)N3CCCCC3)c(=O)oc2c1 was read as HEK293 tox 1.5%, TRHR ag -0.1, GLP1R inv ag -23.2%, PTHR1 agonist inactive and TRHR PAM 35.4*.
For CCCCN1CCNC[C@@H]1Cc1ccc(O)cc1 the results were GLP1R ag 12.9%, HEK293 tox 4.2%, TRHR ag -0.6, GLP1R inv ag 17.7%, PTHR1 agonist 17.4% and TRHR PAM 1.2.
`Cc1ccc(S(=O)(=O)Nc2cccc(C(=O)NCC3(N4CCCCC4)CCCCC3)c2)cc1F` gave GLP1R ag 14.3%, HEK293 tox -26.5%, TRHR ag -0.3, GLP1R inv ag 11.2µM*, PTHR1 agonist inactive and TRHR PAM 0.7.
For CCC(=O)N(Cc1cc2cc(C)c(C)cc2[nH]c1=O)C1CCCCC1 the results were GLP1R ag -3.1%, HEK293 tox -28.8%, TRHR ag 0.4, GLP1R inv ag 10µM*, PTHR1 agonist -63.0%[57.5 µM] and TRHR PAM 7.4.
`S=C(NCCc1c[nH]c2ccccc12)NC1CCCC1` gave GLP1R ag 4.1%, HEK293 tox -6.7%, TRHR ag 0.7, GLP1R inv ag 1.9%, PTHR1 agonist inactive and TRHR PAM -1.6.
For O=C(CSc1nnc2scc(-c3ccccc3)n12)N1CCN(Cc2ccccc2)CC1 the results were GLP1R ag 6.9%, HEK293 tox -1.6%, TRHR ag -0.1, GLP1R inv ag 1.8%, PTHR1 agonist -22.4% and TRHR PAM 39.0*.
O=[N+]([O-])c1ccc(/C=C/c2ccc3ccccc3n2)cc1 was read as GLP1R ag 16.9%, HEK293 tox 0.1%, TRHR ag 1.3, GLP1R inv ag 10µM*, PTHR1 agonist -25.6% and TRHR PAM -5.0.
For O=C(Nc1ccccc1)c1ccc(Cl)c(S(=O)(=O)Nc2ccccc2)c1 the results were HEK293 tox -1.4%, TRHR ag -1.1, GLP1R inv ag -26.9%, PTHR1 agonist -22.2% and TRHR PAM -9.1.
